34 compounds from PubChem BioAssay (NCI) can be followed below.

Holding throughout (assay): NCI-60 one-dose screen, 48 h (100 = growth as untreated, 0 = no growth, -100 = all killed)
Details in all cases: 10 µM

Assay [1] concerns DU-145 prostate.
In assay [2] the test system is MALME-3M melanoma.
The subject of assay [3] is MDA-MB-231 breast.
The test system of assay [4] is RXF 393 renal.
Assay [5] has as its system SF-268 CNS.
In assay [6] the test system is SF-295 CNS.
Assay [7] has as its system SF-539 CNS.
The subject of assay [8] is UACC-257 melanoma.
Assay [9] concerns M14 melanoma.
Assay [10] has as its system K-562 leukemia.

The structures appear in SMILES notation. Compounds without any hit were thinned out: in the full panel of roughly 83,000, 20% have a hit.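 Negative percent growth values reflect cell death: -40 means 40% of the cells present at the start died, and -100 means all died.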 A number with no mark means an inactive call. Active and inactive are the calls of the source. The calls were made as follows: active = growth percent below 10; inactive = the rest.

As for `COc1cc(OC)c2ccc(=O)oc2c1`, the growth was 102% in assay [1]; 136% in assay [2]; 93.4% in assay [3]; 123% in assay [4]; 102% in [5]; 100% in [6]. In addition, the growth is 106% in assay [7] and 98.1% in [8].
In the case of `CC1=C(/C=C/C(C)=C/C=C/C(C)=C/CO)C(C)(C)CCC1`, the growth was 112% in assay [1]; 120% in [2]; 102% in [3]; 114% in assay [5]; 110% in assay [6]; 105% in assay [7]. For the same compound, the growth in assay [8] is 99.9%; in assay [9], 104%.
With `CCCCCCCCCCCCCCCCC1CC(=O)OC1=O` (stereo unspecified), the growth in assay [1] was 121%; in assay [2], 114%; in assay [3], 98.3%; in assay [4], 116%; in [5], 113%; in [6] it was 99.3%. For the same compound, the growth in [7] and in [8] was 104% each time.
Turning to `CCOC(=O)C(C#N)Cc1ccccc1` (stereo unspecified), the growth in assay [10] was 125%; in [2], 136%; in assay [4], 124%; in assay [5] it was 113%; in assay [6], 104%; in assay [7], 114%. Moreover, the values for the growth in assay [8] and in assay [9] were 117% and 108%, respectively.
As for `Nc1ccccc1C(=O)Nc1ccc(Cl)cc1Cl`, the growth in assay [1] was 106%; in assay [3], 84.4%; in assay [4], 83.7%; in assay [5], 101%; in assay [7], 94.4%; in [8], 86.5%. For the same compound, the growth in [9] was 94.7%.
With `Nc1ccc(C(=O)c2ccc(N)c(Br)c2)cc1Br`, the growth in [10] is 15.7%; in assay [2] it was 78.8%; in assay [3], 24.8%; in assay [4] it was -17.4% (active); in assay [6] it was 17.6%; in assay [7], -11.2% (active). Also, the growth in assay [8] was 67.1%.
With `S=C(Nc1ccccc1)N1CCCCC1`, the growth was 110% in assay [10]; 107% in assay [2]; 98.5% in assay [3]; 109% in assay [4]; 107% in assay [5]; 98.2% in assay [6]. Also, the growth in assay [7] was 96.7%; in [8], 95.9%; in assay [9] it was 97.3%.
For the compound `O=C1c2ccccc2C(=O)N1OCc1ccccc1`, the growth was 112% in assay [1]; 98.2% in [2]; 104% in [3]; 122% in [4]; 106% in assay [5]; 110% in assay [6]. Further, the growth in assay [7] was 102%; in [8] it was 122%; in assay [9], 108%.
For `CCOC(=O)/C(C#N)=C/c1cccc(C)c1`, the growth in [1] was 107%; in assay [2], 96%; in assay [3], 110%; in [5], 94.1%; in assay [6] it was 97.9%; in assay [7], 95.1%. Besides, the growth was 104% in assay [8] and 97.4% in assay [9].
`O=[N+]([O-])c1ccc(N=Nc2ccccc2)cc1`: the growth in [10] is 87.2%; in [2], 101%; in [3] it was 88.9%; in assay [4] it was 107%; in [5] it was 89.6%; in assay [6], 91.3%. Also, the growth in assay [7] was 98.8%; in assay [8] it was 108%; in assay [9] it was 102%.
Regarding `CC(C)COC(=O)COC(=O)OCCOCCOC(=O)OCC(=O)OCC(C)C`, the growth in assay [1] was 95.3%; in assay [2], 104%; in [3], 113%; in assay [4] it was 103%; in [5], 93.5%; in [6], 115%. The growth in assay [7] was 80.5%; in assay [8], 103%.
Take `c1ccc(/C(=N\N=C(/c2ccccc2)c2cccs2)c2cccs2)cc1`: the growth in assay [1] is 105%; in assay [10], 83.6%; in assay [4], 108%; in assay [5], 97%; in assay [6], 95.8%; in [7] it was 111%. Further, the growth in [8] was 106%; in assay [9] it was 101%.
Consider `CN(C)c1ccc(CNC(C(=O)c2ccccc2)c2ccccc2)cc1` (stereo unspecified), for which the growth in assay [10] was 94.8%; in [2], 94.2%; in assay [3], 107%; in assay [5] it was 96.9%; in [6], 98.1%; in assay [7], 111%. Also, the growth in [8] was 94.9%; in [9] it was 114%.
In the case of `CC1CCC(C(=O)O)N1` (stereo unspecified), the growth in assay [10] is 98.4%; in assay [2], 102%; in assay [3] it was 102%; in [4] it was 109%; in assay [5] it was 97.5%; in [6], 101%. Moreover, the values for the growth in [7], in [8] and in assay [9] were 95%, 103% and 102%, respectively.
For `CC1=CC(=O)c2ccccc2C1=O`, the growth in assay [1] is 113%; in [3], 98.8%; in assay [5], 119%; in [6], 109%; in assay [7], 104%; in assay [8], 104%. Also, in [9], the growth was 107%.
On to `O=C(CC(=O)c1ccccc1O)c1ccccc1`, for which the growth in assay [1] is 91.8%; in [2], 115%; in assay [3], 91.1%; in assay [4], 103%; in assay [5] it was 90.7%; in assay [6], 89.5%. The growth was 95.5% in assay [7], 95.7% in [8] and 97.4% in assay [9].
On to `COCCCC/C(=N\OCCN)c1ccc(C(F)(F)F)cc1`, for which the growth was 123% in assay [1]; 112% in assay [2]; 74% in assay [3]; 97.4% in assay [4]; 102% in assay [5]; 90.3% in [6]. The values for the growth in assay [7], in assay [8] and in [9] were 109%, 106% and 109%, respectively.
With `O=C(O)C(c1ccccc1)C(O)c1ccccc1` (stereo unspecified), the growth is 100% in [10]; 117% in assay [2]; 102% in assay [3]; 107% in [4]; 105% in assay [5]; 96.5% in assay [6]. The growth in assay [7] was 98.4%; in assay [8], 85.7%; in assay [9], 104%.
With `CC(=O)C1CCCCC1`, the growth was 111% in assay [1]; 107% in assay [2]; 102% in assay [3]; 99.1% in [4]; 107% in assay [5]; 92.4% in [6]. The growth in assay [7] was 111%; in [9], 106%.
On to `O=C(O)CCCc1ccccc1`, for which the growth in assay [1] is 119%; in [2], 118%; in assay [3] it was 117%; in [4], 113%; in assay [5], 118%; in assay [6], 110%. The growth is 120% in assay [7], 104% in [8] and 101% in assay [9].
Turning to `CCCNc1ccc(C2=NCCCN2)cc1`, the growth in assay [1] was 103%; in assay [10], 89.8%; in assay [3] it was 98.7%; in [5], 98.9%; in assay [6] it was 91%; in assay [7], 102%. The growth in [8] is 99.8%; in assay [9], 96.1%.
With `O=[N+]([O-])c1ccc(O)c(S(=O)(=O)O)c1`, the growth in assay [1] is 110%; in assay [2], 127%; in assay [3], 88.7%; in [4], 117%; in assay [5], 114%; in assay [6], 102%. The growth in [7] was 100%; in assay [8], 99.3%.
Turning to `CC(=O)Nc1cccc(Cl)c1C`, the growth in assay [1] was 106%; in [2] it was 101%; in [3], 99.5%; in assay [4] it was 106%; in assay [5], 92.3%; in assay [6] it was 105%. The figures for the growth in [7], in assay [8] and in assay [9] were 107%, 84.9% and 108%, respectively.
For the compound `O=C(CCNNC(=O)c1ccncc1)NCc1ccccc1`, the growth is 110% in assay [2]; 60.9% in assay [3]; 93.8% in assay [4]; 95.8% in [5]; 105% in assay [6]; 95.4% in assay [7]. Besides, the growth in assay [8] is 110%.
For the compound `CC(C)(C)c1cc(O)c(C(C)(C)C)cc1O`, the growth was 108% in [1]; 96.7% in [10]; 88.9% in assay [3]; 95.8% in assay [5]; 85.7% in [6]; 86.1% in assay [7]. In addition, the results for the growth in [8] and in [9] were 85.6% and 103%, respectively.
`O=C(N/N=C/c1ccccc1O)Nc1nn[nH]n1`: the growth is 116% in [1]; 128% in [10]; 102% in [3]; 113% in assay [5]; 102% in [6]; 96.9% in assay [7]. The growth in [8] is 104%; in assay [9], 103%.
`COc1cc([C@@H]2c3cc4c(cc3[C@H](O)[C@H]3COC(=O)[C@H]23)OCO4)cc(OC)c1OC`: the growth in [1] was -23.9% (active); in assay [2], 54.2%; in assay [3], 10.1%; in [4], 41%; in assay [5] it was 27.3%; in assay [6] it was -14.1% (active). For the same compound, the growth in assay [7] was 5.77% (active); in assay [8], 53.2%; in assay [9] it was 6.41% (active).
For `CCCC(=O)c1cc(C)ccc1OC`, the growth was 119% in assay [1]; 135% in assay [2]; 93.8% in assay [3]; 109% in [4]; 96% in [5]; 125% in assay [6]. For the same compound, the growth in assay [7] is 94.9%; in [8], 112%.
Take `CCn1c(=O)n(C)c2c(=O)n(C)c(=O)n(C)c21`: the growth in assay [10] is 107%; in assay [3], 110%; in assay [4], 109%; in [7] it was 106%; in [8], 99%; in [9], 101%.
In the case of `COC(=O)Nc1nc2ccc(C(=O)c3cccs3)cc2[nH]1`, the growth was -1.55% (active) in assay [1]; 36.2% in assay [2]; 24% in [3]; 44.9% in [4]; 36.9% in assay [5]; -9.66% (active) in assay [6]. Besides, the values for the growth in [7] and in assay [8] were 10.3% and 56%, respectively.
With `O=C(O)c1cccc([N+](=O)[O-])c1O`, the growth in assay [1] is 109%; in assay [10] it was 106%; in assay [3], 103%; in assay [5], 106%; in assay [6] it was 90.8%; in assay [7], 114%. In addition, the figures for the growth in assay [8] and in assay [9] were 107% and 94.1%, respectively.
In the case of `Nc1ccc(CC(=O)O)c(N)c1`, the growth in [10] was 104%; in assay [2], 94.3%; in assay [3], 103%; in assay [4], 102%; in [5], 94%; in assay [6] it was 104%. The growth was 102% in assay [7], 101% in assay [8] and 100% in assay [9].
As to `C[C@@H](c1ccccc1)[C@@H](C(=O)O)c1ccccc1`, the growth in assay [1] is 114%; in assay [10], 110%; in [3], 110%; in assay [5], 106%; in [6] it was 98.6%; in [7], 96.5%. The growth was 98.8% in assay [8] and 101% in [9].
`C/C=C/CC(C)C(O)C1C(=O)NC(CC)C(=O)N(C)CC(=O)N(C)C(CC(C)C)C(=O)NC(C(C)C)C(=O)N(C)C(CC(C)C)C(=O)NC(C)C(=O)NC(C)C(=O)N(C)C(CC(C)C)C(=O)N(C)C(CC(C)C)C(=O)N(C)C(C(C)C)C(=O)N1C` (stereo unspecified): the growth is 39% in assay [1]; -6.48% (active) in assay [3]; 38.3% in assay [5]; -16.7% (active) in assay [6]; -1.51% (active) in assay [7]; 1.79% (active) in assay [8]. For the same compound, the growth in assay [9] is 4.21% (active).
